Results from PubChem BioAssay (EPA / NIEHS).
Records with an inconclusive call do not appear. Active and inactive are the calls of the source. How the source made its calls: active means hit-call score of the fitted dose curve at least 0.9, where 1 is the maximum; inconclusive means response in the unintended direction; inactive means score below 0.9.

Assays:
[1] = TOX21_p53_BLA_p4_viability: Viability Assessment in the Tox21 HCT-116 p53 Agonism Beta-lactamase Assay, Phase 4 (AID 2283597);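 further: hits lower the luminescence signal meaning cytotoxicity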
Summary of the method: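 HCT-116 p53-bla cells, 4000/well, dosed after 5 h attachment and incubated 16 h at 37 °C, 5% CO2. Viability from CellTiter-Glo ATP luminescence after 30 min at room temperature, taken after the beta-lactamase read; loss of signal indicates cytotoxicity.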

[2] = target: Cellular tumor antigen p53 (Homo sapiens) (UniProt P04637); assay: TOX21_p53_BLA_p5_ratio: Tox21 HCT-116 p53 Agonism Beta-lactamase Assay, Ratio, Phase 5 (AID 2283599)
Summary of the method: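 HCT-116 p53-bla cells (4000/well) plated 5 h, dosed with compound (217-fold DMSO dilution) for 16 h at 37 C; CCF4-AM substrate 2 h at room temperature. Activity is the 460/530 nm emission ratio (405 nm excitation), fitted in gain-of-signal direction versus DMSO.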

[3] = TOX21_p53_BLA_p5_viability: Viability Assessment in the Tox21 HCT-116 p53 Agonism Beta-lactamase Assay, Phase 5 (AID 2283600)
Summary of the method: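 HCT-116 p53 beta-lactamase reporter cells, 4000/well, were exposed to compound (pin transfer, 217-fold dilution) for 16 hours at 37C. Cellular ATP was read by CellTiter-Glo luminescence after 30 min at room temperature.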

[4] = target: Cellular tumor antigen p53 (Homo sapiens) (UniProt P04637); assay: TOX21_p53_BLA_p3_ratio: Tox21 HCT-116 p53 Agonism Beta-lactamase Assay, Ratio, Phase 3 (AID 2283596)
Summary of the method: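 HCT116 p53-bla cells (4000/well) given compound in DMSO (217-fold dilution) after 5 h, incubated 16 h at 37C. CCF4-AM substrate 2 h at room temperature; 460/530 nm emission ratio, gain fitted against DMSO.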

[5] = target: Cellular tumor antigen p53 (Homo sapiens) (UniProt P04637); assay: TOX21_p53_BLA_p4_ratio: Tox21 HCT-116 p53 Agonism Beta-lactamase Assay, Ratio, Phase 4 (AID 2283601)
Summary of the method: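 HCT-116 p53 beta-lactamase reporter cells (4000/well) preincubated 5 h, then compound (217-fold dilution of DMSO stock) for 16 h at 37C. CCF4-AM substrate added 2 h at room temperature; 460/530 nm emission ratio fitted upward versus DMSO.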

Chain of Cellular tumor antigen p53 (Homo sapiens) (P04637 whole entry, looked up): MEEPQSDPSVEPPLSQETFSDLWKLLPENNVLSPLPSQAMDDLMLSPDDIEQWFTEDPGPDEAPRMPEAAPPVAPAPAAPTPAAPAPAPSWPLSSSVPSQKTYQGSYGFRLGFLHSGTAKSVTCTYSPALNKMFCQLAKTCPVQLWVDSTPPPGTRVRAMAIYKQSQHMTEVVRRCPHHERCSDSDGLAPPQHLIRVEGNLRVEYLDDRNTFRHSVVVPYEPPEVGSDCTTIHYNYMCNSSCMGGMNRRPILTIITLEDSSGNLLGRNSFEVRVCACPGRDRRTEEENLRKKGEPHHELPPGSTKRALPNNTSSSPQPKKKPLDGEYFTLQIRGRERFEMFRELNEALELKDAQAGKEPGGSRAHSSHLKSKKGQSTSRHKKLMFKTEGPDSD

Q: With `Fc1ccccc1-c1ccccc1` as the compound, how does the outcome [1] read?
A: inactive

Q: What about the outcome [2] of the same compound?
A: inactive

Q: And the outcome [3]?
A: inactive

Q: Which outcome [1] does the source give for `CN1CCC(=C2c3ccccc3CCc3sccc32)CC1` here?
A: inactive

Q: With `Cc1cc(O)ccc1N` as the compound, how does the outcome [4] read?
A: inactive

Q: What about the outcome [3] of the same compound?
A: inactive

Q: What does the source list for `CC(C)C[C@H](NC(=O)[C@@H](Cc1c[nH]c2ccccc12)NC(=O)[C@H](Cc1ccc(O)cc1)NC(=O)[C@H](CO)NC(=O)[C@H](Cc1c[nH]c2ccccc12)NC(=O)[C@H](Cc1cnc[nH]1)NC(=O)[C@@H]1CCC(=O)N1)C(=O)N[C@@H](CCCN=C(N)N)C(=O)N1CCC[C@@H]1C(=O)NCC(N)=O`?
A: outcome [4]: inactive; outcome [3]: inactive; outcome [5]: inactive

Q: Which outcome [1] does the source give for `CCCn1cc[n+](C)c1C` here?
A: inactive

Q: And the outcome [2]?
A: inactive

Q: With `C=CC(=O)CC` as the compound, how does the outcome [1] read?
A: inactive

Q: What about the outcome [2] of the same compound?
A: inactive

Q: Which outcome [1] does the source give for `COc1ccc(CCNCC(O)COc2cccc(C)c2)cc1OC` (centres undefined) here?
A: inactive

Q: Which outcome [4] does the source give for `Cc1ccc(C(=O)c2ccc(CC(=O)O)n2C)cc1` here?
A: inactive

Q: What about the outcome [5] of the same compound?
A: inactive

Q: Which results are given for `CCNC(=O)NCCCOc1cccc(CN2CCCCC2)c1`?
A: outcome [4]: inactive; outcome [5]: inactive

Q: With `COc1cc2nc(N3CCN(C(=O)c4ccco4)CC3)nc(N)c2cc1OC` as the compound, how does the outcome [4] read?
A: inactive

Q: What about the outcome [2] of the same compound?
A: inactive

Q: What about the outcome [5] of the same compound?
A: inactive

Q: Which outcome [4] does the source give for `CN1[C@@H]2CC[C@H]1CC(OC(=O)c1c[nH]c3ccccc13)C2` (some centres undefined) here?
A: inactive

Q: And the outcome [5]?
A: inactive

Q: What does the source list for `NC(=O)Cc1cccc(C(=O)c2ccccc2)c1N`?
A: outcome [4]: inactive; outcome [5]: inactive

Q: With `NC(=O)Oc1ccc(Cc2ccccc2)cc1` as the compound, how does the outcome [1] read?
A: inactive

Q: For `CN=C(NC#N)Nc1ccc(C2=NNC(=O)CC2C)cc1` (centres undefined), which outcome [4] is on record?
A: inactive

Q: What about the outcome [5] of the same compound?
A: inactive

Q: For `CC(C)(O)c1ccccc1`, which outcome [4] is on record?
A: inactive

Q: And the outcome [2]?
A: inactive

Q: And the outcome [5]?
A: inactive

Q: With `CCC(=O)CC` as the compound, how does the outcome [1] read?
A: inactive

Q: With `OCCCCCCCl` as the compound, how does the outcome [4] read?
A: inactive

Q: And the outcome [5]?
A: inactive

Q: Which results are given for `CC(CN(C)C)CN1c2ccccc2CCc2ccccc21` (centres undefined)?
A: outcome [4]: inactive; outcome [3]: inactive; outcome [5]: inactive

Q: Which results are given for `O=C(O)Cc1csc(-c2ccc(Cl)cc2)n1`?
A: outcome [4]: inactive; outcome [5]: inactive

Q: With `Cc1ccc(C)c(N)c1` as the compound, how does the outcome [3] read?
A: inactive

Q: And the outcome [5]?
A: inactive

Q: Which results are given for `Cc1ccc(CO)cc1`?
A: outcome [2]: inactive; outcome [3]: inactive; outcome [5]: inactive

Q: Which outcome [2] does the source give for `CCCCS(=O)(=O)N[C@@H](Cc1ccc(OCCCCC2CCNCC2)cc1)C(=O)O` here?
A: inactive

Q: What about the outcome [5] of the same compound?
A: inactive

Q: For `C1=C\CC/C=C\CC/1`, which outcome [3] is on record?
A: inactive

Q: What about the outcome [5] of the same compound?
A: inactive

Q: Which results are given for `CCO/C([O-])=N/c1c[n+](N2CCOCC2)no1`?
A: outcome [2]: inactive; outcome [3]: inactive; outcome [5]: inactive

Q: Which outcome [2] does the source give for `CCOC(=O)C(C)(C)C` here?
A: inactive

Q: And the outcome [3]?
A: inactive

Q: Which outcome [2] does the source give for `Nc1ccccc1S(=O)(=O)O` here?
A: inactive

Q: And the outcome [3]?
A: inactive

Q: And the outcome [5]?
A: inactive

Q: Which outcome [2] does the source give for `O=C(O)CNC(=O)c1ccc(CO)o1` here?
A: inactive

Q: What about the outcome [5] of the same compound?
A: inactive

Q: What does the source list for `CCc1ccc(C(=O)C(C)CN2CCCCC2)cc1` (centres undefined)?
A: outcome [2]: inactive; outcome [3]: inactive; outcome [5]: inactive

Q: For `CC(=NCc1ccccc1)c1ccccc1O`, which outcome [2] is on record?
A: inactive

Q: What about the outcome [3] of the same compound?
A: inactive

Q: What about the outcome [5] of the same compound?
A: inactive
